The nature of experiment [1]: Quantitative High-Throughput drug screen in 47 multiple myeloma cell lines against the NCATS MIPE library collection: FR4_PLB cell viability assay (AID 1918924; further: nearly all actives have a fitted effect of over 35% in size). The procedure, abridged: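 Viability readout: CellTiter-Glo luminescence following 5 min room-temperature incubation with reagent. Prior exposure: 48 h, 37C, humidified 5% CO2, 500 cells per well.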
The nature of experiment [2]: Quantitative High-Throughput drug screen in 47 multiple myeloma cell lines against the NCATS MIPE library collection: Delta47_JCRB cell viability assay (AID 1918925; further: nearly all actives have a fitted effect of over 45% in size). In outline: (§1)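 We plated 500 myeloma cells per well, pinned in MIPE 4.0 compounds, and incubated for 48 hours at 37C. ATP was then quantified with CellTiter-Glo, with DMSO and media-only wells defining 100% and 0%.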

A short description of experiment [3]: Quantitative High-Throughput drug screen in 47 multiple myeloma cell lines against the NCATS MIPE library collection: EJM_DSMZ cell viability assay (AID 1918926; further: nearly all actives have a fitted effect of over 30% in size). In outline: as §1
The nature of experiment [4]: Quantitative High-Throughput drug screen in 47 multiple myeloma cell lines against the NCATS MIPE library collection: AMO1_DSMZ cell viability assay (AID 1918927; further: nearly all actives have a fitted effect of over 30% in size). The procedure, abridged:
as §1

A short description of experiment [5]: Quantitative High-Throughput drug screen in 47 multiple myeloma cell lines against the NCATS MIPE library collection: ARP1_JJKsccF8 cell viability assay (AID 1918928; further: nearly all actives have a fitted effect of over 40% in size). The procedure, abridged:
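Luminescence from CellTiter-Glo, taken after 5 min at room temperature, reports cellular ATP as viability. Cells (500 per well) had been treated 48 h at 37 °C with MIPE 4.0 compounds, scaled between DMSO and medium-only controls.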

A short description of experiment [6]: Quantitative High-Throughput drug screen in 47 multiple myeloma cell lines against the NCATS MIPE library collection: ARD_JJKsccE7 cell viability assay (AID 1918929). The procedure, abridged: as §1

Structures are written as SMILES. Results filed as inconclusive are left out. Calls of active or inactive are those of the source. The call rests on the fitted dose curve; in most records, active means well fitted cell-killing curve with a large enough effect; inconclusive means small, poorly fitted or top-dose-only effect, or effect the other way; inactive means no such curve, though single readings can be large or run the other way. Non-standard residues stand in square brackets, D forms with d. Residues, ends and D or L forms follow the SMILES beside them. *: point of attachment. Nva = CCC[C@H](N)C(=O)O; Cbz = O=C(OCc1ccccc1)*
Potency means the concentration at half of the fitted maximal effect.

Take `CC(C=CC(=O)NO)=C[C@@H](C)C(=O)c1ccc(N(C)C)cc1`: the Potency is 332 nM (active) in experiment [1]; 235 nM (active) in experiment [2]; 469 nM (active) in experiment [3]; 235 nM (active) in experiment [4]; 209 nM (active) in experiment [5]; 264 nM (active) in experiment [6].
In the case of `C[C@@H]1CC[C@@]2(OC1)OC1CC3C4CC=C5CC(O)CCC5(C)C4CCC3(C)C1[C@@H]2C` (stereo partly drawn), the Potency entry in experiment [1], in experiment [2], in experiment [3], in experiment [4], in experiment [5] and in experiment [6] was “inactive” each time.
Regarding `Cc1cc(Nc2ncc3c(n2)N(C)C(=O)N(c2cc(NC(=O)c4cccc(C(F)(F)F)c4)ccc2C)C3)n(C)n1`, the Potency in experiment [1] was 418 nM (active); in experiment [2], 209 nM (active); in experiment [3] it was 662 nM (active); in experiment [4], 833 nM (active); in experiment [5], 743 nM (active); in experiment [6] it was 935 nM (active).
Consider `Oc1ccc(-c2ccc(-c3cc(Nc4cccc(CNC5CC5)c4)n[nH]3)cc2)c(O)c1`, for which the Potency in experiment [1] is 935 nM (active); in experiment [2], 469 nM (active); in experiment [3], 935 nM (active); in experiment [4] it was 1320 nM (active); in experiment [5], 4180 nM (active); in experiment [6], 1180 nM (active).
Take `C[C@H](CCC(=O)O)[C@H]1CC[C@H]2[C@@H]3[C@H](O)C[C@@H]4C[C@H](O)CC[C@]4(C)[C@@H]3CC[C@]12C`: the Potency result in experiment [1], in experiment [2], in experiment [3], in experiment [4], in experiment [5] and in experiment [6] was “inactive” each time.
For `CNC(=O)c1cccc(-c2ccc3c(N4CCOC[C@H]4C)nc(N4CCOC[C@H]4C)nc3n2)c1`, the Potency in experiment [1] is 66.2 nM (active); in experiment [2], 29.6 nM (active); in experiment [3], 1660 nM (active); in experiment [4], 83.3 nM (active); in experiment [5] it was 18.7 nM (active); in experiment [6], 1180 nM (active).
On to `CCN(CC)CCNC(=O)c1c(C)[nH]c(C=C2C(=O)Nc3ccc(F)cc32)c1C`, for which the Potency was 10800 nM (active) in experiment [1]; 1520 nM (active) in experiment [2]; 12100 nM (active) in experiment [3]; 3400 nM (active) in experiment [4]; 4810 nM (active) in experiment [5]; 2150 nM (active) in experiment [6].
For `CC(C)(O)Cn1c(NC(=O)c2ccc(-c3cn[nH]c3)s2)nc2cc(CN3CCOCC3)ccc21`, the Potency in experiment [1] is 743 nM (active); in experiment [2], 833 nM (active); in experiment [3] it was 1050 nM (active); in experiment [4] it was 469 nM (active); in experiment [5] it was 1180 nM (active); in experiment [6], 469 nM (active).
`C[C@H](NC(=O)Cc1cc(F)cc(F)c1)C(=O)N[C@H](C(=O)OC(C)(C)C)c1ccccc1`: the Potency result in experiment [1], in experiment [2], in experiment [3], in experiment [4], in experiment [5] and in experiment [6] was “inactive” each time.
For the compound `C[C@H]1C[C@H]2[C@@H]3CCC4=CC(=O)C=C[C@]4(C)[C@@H]3C(=O)C[C@]2(C)[C@@]1(O)C(=O)CO`, the Potency result in experiment [1], in experiment [2], in experiment [3], in experiment [4] and in experiment [6] was “inactive” each time.
Turning to `CC(=O)O[C@@]12CO[C@H]1C[C@H](O)[C@@]1(C)C(=O)[C@H](O)C3=C(C)[C@@H](OC(=O)C(O)[C@@H](NC(=O)OC(C)(C)C)c4ccccc4)C[C@@](O)([C@@H](OC(=O)c4ccccc4)[C@@H]21)C3(C)C` (stereo partly drawn), the Potency entry in experiment [1], in experiment [2], in experiment [3], in experiment [4], in experiment [5] and in experiment [6] was “inactive” each time.
Consider `CC(=O)NCC(=O)N1[C@H]2CC[C@H]1c1cc(Nc3ncc(C(F)(F)F)c(NC4CCC4)n3)ccc12`, for which the Potency in experiment [1] is 9350 nM (active); in experiment [2] it was 662 nM (active); in experiment [3] it was 7430 nM (active); in experiment [4], 235 nM (active); in experiment [5], 4690 nM (active); in experiment [6], 1660 nM (active).
Take `COC[C@H](NC(=O)c1cnc(C)s1)C(=O)N[C@@H](COC)C(=O)N[C@@H](Cc1ccccc1)C(=O)[C@@]1(C)CO1`: the Potency in experiment [1] was 46.9 nM (active); in experiment [2] it was 37.2 nM (active); in experiment [3], 166 nM (active); in experiment [4], 26.4 nM (active); in experiment [5] it was 74.3 nM (active); in experiment [6], 52.6 nM (active).
`C=C1C(=O)O[C@H]2[C@@H]1CCC(C)=CCC[C@@]1(C)O[C@@H]21`: the Potency in experiment [1] was 4690 nM (active); in experiment [2], 2350 nM (active); in experiment [3] it was 5260 nM (active); in experiment [4], 3320 nM (active); in experiment [5], 4690 nM (active); in experiment [6] it was 2960 nM (active).
Regarding `CCOC(=O)N1CCN([N+]([O-])=NOc2ccc([N+](=O)[O-])cc2[N+](=O)[O-])CC1`, the Potency in experiment [1] was 5900 nM (active); in experiment [2] it was 1480 nM (active); in experiment [3] it was 2640 nM (active); in experiment [4] it was 10500 nM (active); in experiment [5], 2960 nM (active); in experiment [6], 5900 nM (active).
For `CN[C@H]1[C@@H](O)[C@@H]2O[C@@H]3O[C@H](C)CC(=O)[C@]3(O)O[C@@H]2[C@@H](NC)[C@H]1O`, the Potency in experiment [1] was 1660 nM (active); in experiment [2], 1180 nM (active); in experiment [3], 166 nM (active); in experiment [4], 418 nM (active); in experiment [5], 1320 nM (active); in experiment [6], 469 nM (active).
On to `C[C@H](NC(=O)C(C#N)=Cc1cccc(Br)n1)c1ccccc1`, for which the Potency is 3720 nM (active) in experiment [1]; 2090 nM (active) in experiment [2]; 1660 nM (active) in experiment [3]; 13200 nM (active) in experiment [4]; 5900 nM (active) in experiment [5]; 11800 nM (active) in experiment [6].
In the case of `NC(=O)Nc1cc(-c2ccc(CN3CCOCC3)cc2)sc1C(N)=O`, the Potency is 18700 nM (active) in experiment [1]; 2090 nM (active) in experiment [2]; 20900 nM (active) in experiment [3]; 2960 nM (active) in experiment [4]; 18700 nM (active) in experiment [5]; 935 nM (active) in experiment [6].
Regarding `CCC[C@@H](C=O)NC(=O)[C@H](CC(C)C)NC(=O)[C@H](CC(C)C)NC(=O)OCc1ccccc1` (Cbz-Leu-Leu-[Nva]-aldehyde), the Potency is 833 nM (active) in experiment [1]; 332 nM (active) in experiment [2]; 1480 nM (active) in experiment [3]; 296 nM (active) in experiment [4]; 332 nM (active) in experiment [6].
With `CC(C)(O)[C@H]1CC[C@@](C)([C@H]2[C@@H](O)C[C@@]3(C)[C@@H]4C[C@H](O[C@@H]5O[C@H](CO)[C@@H](O)[C@H](O)[C@@H]5O)[C@H]5C(C)(C)[C@@H](O[C@@H]6OC[C@@H](O)[C@H](O)[C@@H]6O)CC[C@@]56C[C@@]46CC[C@]23C)O1`, the Potency entry in experiment [1], in experiment [2], in experiment [3], in experiment [4], in experiment [5] and in experiment [6] was “inactive” throughout.
